We go through 50 compounds from PubChem BioAssay AID504832 (National Center for Advancing Translational Sciences (NCATS), 2011).

Screen size: about 310,000 compounds; about 18,000 (5.8%) were called active. Inconclusive results (about 22%) are left out. Only a selection was taken, and actives are over-represented in it overall. Values without a mark were called inactive. Calls follow the shape of the dose curve; as a rule, active = well fitted inhibition curve with a large enough effect; inconclusive = small, poorly fitted or top-dose-only effect, or another doubt; inactive = no such curve, though single readings can be large or run the other way.
% is scaled to controls: 0 for no effect and ±100 for the full control effect; potency is read from the fitted curve at half-maximal effect.

The nature of the assay: Primary qHTS for delayed death inhibitors of the malarial parasite plastid, 48 hour incubation. As to conditions: P. falciparum luciferase growth in erythrocytes; series mostly up to 28.7 µM; activity change, negative = inhibition: at the top concentration. In a few lines: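 Growth was read as firefly luciferase luminescence after a 48 h, 37 C, 5% CO2 exposure of compounds to reporter-bearing P. falciparum cultures (0.1% parasitemia, 2% hematocrit final) in Albumax-supplemented RPMI 1640.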
Turning to `COc1ccccc1CC(=O)Nc1ccc(S(=O)(=O)N2CCCC2)cc1`, the “activity change, negative = inhibition” value was -21.9%. Turning to `Cc1cc(=O)cc(C)n1-c1ccc(Cl)c(Cl)c1`, the “activity change, negative = inhibition” value is -14.4%.

Take `CCOC(=O)c1sc(NC(=O)c2sc(C)nc2C)nc1C`: the “activity change, negative = inhibition” value is 19.2%. The same measure, in the same setting: to `CC(C)(C)C(=O)Nc1ccc(-c2cn3cccnc3n2)cc1` belongs 64.1%. On to `O=C(Nn1cc(C(=O)N2CCN(c3ccccc3F)CC2)c2ccccc2c1=O)c1cnccn1`, for which the Potency is 10.4 µM (active).

In the case of `O=C(Cc1ccc(-c2ccccc2)cc1)NC(c1ccccc1)c1ccccc1`, the Potency was 13.1 µM (active).

Consider `O=C(NNC(=O)c1ccc(-n2cncn2)c([N+](=O)[O-])c1)c1ccccc1`, for which the “activity change, negative = inhibition” value was -10.8%. For the compound `CC1Cc2ccccc2N1S(=O)(=O)c1ccc(Cl)nc1` (stereo not given), the “activity change, negative = inhibition” value was -2.52%. The same measure, in the same setting: to `O=S(=O)(c1ccc(SCc2ccccc2)nc1)N1CCCCCC1` belongs -6.45%; to `CC(Oc1ccc(Br)cc1)C(=O)NC1CCCCCC1` (stereo not given), 2.7%; to `O=C(CCc1nnc(Cc2ccc3c(c2)OCO3)o1)NCCc1ccccc1Cl`, 2.13%. Consider `Cc1nn(CC(=O)NC2CCCCC2)c(=O)c2cccn12`, for which the “activity change, negative = inhibition” value was 29.8%. For the compound `C=C(C)COc1ccc(-c2n[nH]c(C)c2-c2ccccc2OC)c(O)c1`, the Potency was 8.28 µM (active). For `CC1(c2nnc(Cc3ccccc3)o2)CC(c2ccccc2F)=NO1` (stereo not given), the “activity change, negative = inhibition” value was 5.51%. As for `CCC(Oc1ccccc1C)C(=O)Nc1ccc(S(=O)(=O)Nc2cc(C)on2)cc1` (stereo not given), the “activity change, negative = inhibition” value is 2.5%. On the same count and under the same terms, then `COc1ccc(-c2nn(-c3ccccc3)cc2CN2CCCO2)c(F)c1`, with 0.912%; and `CC(=O)Nc1ccc(NC(=O)[C@@H](NC(=O)c2cccc(C)c2)C(C)C)cc1`, with 11.3%; and `Cn1c(Nc2ccccc2)cc(=O)n(C)c1=O`, with -11.8%. `COc1ccc(OCc2cc(C(=O)NCC3(C)COC3)no2)c(Cl)c1`: the “activity change, negative = inhibition” value is 36.9%. `CCC(=O)Nc1nc(C)c(C(=O)Nc2cccc(Cl)c2)s1`: the “activity change, negative = inhibition” value is -17%. On to `CCCNC(=O)COc1coc(CN2CCN(Cc3ccccc3)CC2)cc1=O`, for which the “activity change, negative = inhibition” value is 6.97%.

Regarding `CCCCN(C)CCC(=O)Nc1ccc(Cl)cc1`, the “activity change, negative = inhibition” value is -3.3%. Same read-out and setting: to `COc1ccccc1NC(=O)COC(=O)COc1ccccc1F` belongs -7.22%; to `CS(=O)(=O)c1ccc(C(=O)OCC(=O)NNC(=O)COc2ccc(Cl)cc2)cc1`, 11.1%; to `Cc1ccc(SCC(=O)NNC(=O)c2ccc(S(C)(=O)=O)cc2)cc1`, 34.9%. The same measure, in the same setting: to `O=C(O)CCCC(=O)N1N=C(c2ccco2)CC1c1ccco1` (stereo not given) belongs -18%; to `Cc1cnc(CN(C)C(=O)C2CCC(=O)N(CCc3cccc(F)c3)C2)[nH]1` (stereo not given), 18.4%. Consider `Oc1c(CN2CCCC2)cc(COCc2ccccc2)c2cccnc12`, for which the Potency is 0.657 µM (active). Take `Brc1ccc(CN2CC[C@H]3C=CCc4cccc(c43)C2)cc1`: the Potency was 3.29 µM (active). For the compound `COc1ccccc1OCC(=O)Nc1c2c(nn1-c1ccc(F)cc1)CS(=O)(=O)C2`, the Potency is 10.4 µM (active). For `COc1ccc(C(=O)NC(=S)N2CCNC(=O)C2CC(=O)OC(C)C)cc1` (stereo not given), the “activity change, negative = inhibition” value is 12.5%.

Consider `CC1CCCC(C)N1C(=O)CN1CCN(c2nc(-c3ccc(F)cc3)cs2)CC1` (stereo not given), for which the Potency is 11.7 µM (active).

For `Cn1c(CCN2CCCCCC2)nc2cc(NC(=O)Nc3ccccc3)ccc21`, the Potency was 3.29 µM (active). Turning to `COc1cc2ccccc2cc1C(=O)Nc1ccc(NC(=O)c2cccs2)cc1`, the Potency is 11.7 µM (active).

As for `O=C(CCC1CCCN(C(=O)c2ccc(F)c(F)c2)C1)N1CCN(c2ccccn2)CC1` (stereo not given), the “activity change, negative = inhibition” value is -15.6%. On to `O=C(CSc1nnnn1-c1ccc(O)cc1)N1N=C(c2ccc3ccccc3c2)CC1c1ccccc1` (stereo not given), for which the Potency is 2.33 µM (active). With `CC(=O)Nc1ccc(CC#N)cc1`, the “activity change, negative = inhibition” value is 3.33%. The same measure, in the same setting: to `Cc1ccc(NC(=O)CC(=O)Nc2ccc(C)cc2)cc1` belongs 3.91%; to `Cc1ccc2nc(N3C(=O)C(O)=C(C(=O)c4ccco4)C3c3cccc(O)c3)sc2c1` (stereo not given), 93%. Consider `O=C(CN1CCCCCC1)Nc1c(Cl)cc(Cl)cc1Cl`, for which the “activity change, negative = inhibition” value was 54.7%. Consider `O=C(Nc1ccccn1)C1CCN(S(=O)(=O)c2ccccc2)CC1`, for which the “activity change, negative = inhibition” value is 341%. Still for that read-out and setting: to `CCN(CC(=O)Nc1ccc(NC(C)=O)cc1)C(=O)C1CC(=O)N(Cc2ccc(C)cc2)C1` (stereo not given) belongs 3.06%. In the case of `Cc1cc(C)cc(N(CC(=O)NC2CCCC2)C(=O)CCC(=O)Nc2cc(C)on2)c1`, the “activity change, negative = inhibition” value was -38.6%. Same read-out and setting: then `Cc1cc(S(=O)(=O)NC2CCCC2)ccc1-n1cnnn1`, with -4.46%. On to `CCOC(=O)c1c(C)[nH]c(C(=O)OCC(=O)N2CCCC2=O)c1C`, for which the “activity change, negative = inhibition” value was 2.47%. The same measure, in the same setting: to `NC(=O)CC(NC(=O)Cc1ccc(Br)cc1)c1ccc(NC2CC3CCC2C3)c([N+](=O)[O-])c1` (stereo not given) belongs 8.6%. Same read-out and setting: to `CC1=C(C(=O)NC2CC(C)(C)Cc3c2cnn3-c2ccc(C)cc2)OCCO1` (stereo not given) belongs -13.1%. Still for that read-out and setting: then `COc1ccc(C(=O)NC2CC(C)(C)NC(C)(C)C2)cc1OC`, with 7.82%. `Cc1coc2c(O)cc3c(c12)OC1(N2CCCCC2)C(=O)NCCCC31` (stereo not given): the Potency is 11.7 µM (active).

For `O=C(CN1C(=O)c2cccc3cccc(c23)C1=O)N1CCCCC1`, the “activity change, negative = inhibition” value was -23.4%.
